Assay results reported in PubChem BioAssay (Tox21).
Inconclusive results are not listed. A call without a number means that no potency is given here. Activity calls are given as the source filed them. The call rests on the fitted dose curve; in most records, active means well fitted cell-killing curve with a large enough effect in the repeat runs (not every such curve was filed as active); inconclusive means weak or mixed curves, or effect the other way; inactive means no such curve, though single readings can be large or run the other way.
Potency means the concentration at half of the fitted maximal effect.

Experiment: qHTS assay to identify small molecule antagonists of the estrogen related receptor signaling pathway with the pleiotropic PPARgamma coactivator (PGC) from Tox21 10K library - cell viability counter screen (AID 1224840); further: nearly all actives have a fitted effect of over 40% in size
Conditions: PGC/ERR reporter cells viability, CellTiter-Fluor, 17.5 h; series mostly up to 92.4 µM
Excerpt: National Center for Advancing Translational Sciences [NCATS]
NIH Chemical Genomics Center [NCGC]
U.S. Environmental Protection Agency [EPA]
National Institutes of Environmental Health Sciences [NIEHS]
National Toxicology Program [NTP]
U.S. Food and Drug Administration [FDA]
Estrogen related receptors (ERRs), the first orphan nuclear receptors discovered, play an important role in the control of cellular energy metabolism. ERRs are required for high-energy production in response to the environmental challenges. The pleiotropic PPARgamma coactivator (PGC) is a major partner of ERR and a key regulator in energy homeostasis. Together they have been implicated in the etiology of metabolic disorders such as Type 2 diabetes and metabolic syndrome. ERR-alpha was also identified as an adverse marker for breast cancer progression; ERR-alpha-positive tumors have a poor prognosis. To screen and to identify environmental compounds that perturb the ERR and PGC/ERR signaling pathways could provide valuable information for potential therapeutic or preventive measures in the treatment of metabolic disease. To differentiate true PGC/ERR antagonists or agonist from cytotoxic substances, the assay is multiplexed with cell viability assay.
Tox21 Assay Protocol Summary:
The PGC/ERR cells were dispensed at 2,000 cells/5 ul/well in 1536-well white plates using a Multidrop dispenser. After the assay plates were incubated at a 37 C/5% CO2 incubator for 6 hours, 23 nL of compounds dissolved in DMSO, positive and negative controls or DMSO only was transferred to the assay plate by a pin tool. The plates were incubated at 37 C for 17.5 hours. 1 ul/well of CellTiter-Fluor reagent was added into the assay plates using a Flying Reagent Dispenser. After 30-minute incubation at 37 C/5% CO2, the fluorescence intensity in the plates was measured using a ViewLux plate reader.
With `CCOP(=S)(OCC)Oc1cc(C)nc(N(CC)CC)n1` the Potency was “inactive”. In the case of `c1ccc(N=NNc2ccccc2)cc1`, the Potency is reported as “inactive”. In the case of `CC[N+]1(CC)CCC(OC(=O)C(O)(c2ccccc2)c2ccccc2)C1` (stereo not given), the Potency is reported as “inactive”. For `Oc1ccc([C@H]2CNCc3c2ccc(O)c3O)cc1O`, the Potency was “inactive”. With `S=C=NCCc1ccccc1` the Potency was “inactive”. With `ClC1=C(Cl)[C@]2(Cl)[C@@H]3[C@H]4C[C@H]([C@@H]5O[C@H]45)[C@@H]3[C@@]1(Cl)C2(Cl)Cl` the Potency was “inactive”. For `CC(C)Br`, the Potency was “inactive”. For `CNC(=O)Oc1cc(C)cc(C(C)C)c1`, the Potency was “inactive”. For `CC(C)[C@@H](Nc1ccc(C(F)(F)F)cc1Cl)C(=O)OC(C#N)c1cccc(Oc2ccccc2)c1` (stereo not given in full), the Potency was “inactive”. In the case of `ClSC(Cl)(Cl)Cl`, the Potency is reported as “inactive”. In the case of `CCC(C)Br` (stereo not given), the Potency is reported as “inactive”. In the case of `CSC1=N[C@@](C)(c2ccccc2)C(=O)N1Nc1ccccc1`, the Potency is reported as “inactive”. With `Nc1ccccc1-c1ccccc1` the Potency was “inactive”. In the case of `CSSC`, the Potency is reported as “inactive”. In the case of `CC(=O)[O-].CC(=O)[O-].CC(=O)[O-].[Cr+3]`, the Potency is reported as “inactive”. With `Cc1cc2c3c(c1)C(c1ccccc1)=N[C@@H](NC(=O)c1ccncc1)C(=O)N3CC2` the Potency was “inactive”. In the case of `CC(Cc1ccc2c(c1)OCO2)NO` (stereo not given), the Potency is reported as “inactive”. In the case of `CC1=C2C[C@H]3[C@@H](CC=C4C[C@@H](O)CC[C@@]43C)[C@@H]2CC[C@]12O[C@@H]1C[C@H](C)CN[C@H]1[C@H]2C`, the Potency is reported as 26.6 µM (active). For `O=S(=O)(O)F`, the Potency was “inactive”. In the case of `ClC(Cl)C(Cl)(Cl)Cl`, the Potency is reported as “inactive”. In the case of `c1cc[n+]2c(c1)-c1cccc[n+]1CC2`, the Potency is reported as “inactive”. In the case of `CO/N=C(\C(=O)OC)c1ccccc1CO/N=C(\C)c1cccc(C(F)(F)F)c1`, the Potency is reported as “inactive”. In the case of `CC(C)(C)c1ccc(OP(=O)(Oc2ccccc2)Oc2ccccc2)cc1`, the Potency is reported as “inactive”. In the case of `O=S1(=O)OCC2C(CO1)C1(Cl)C(Cl)=C(Cl)C2(Cl)C1(Cl)Cl` (stereo not given), the Potency is reported as “inactive”. In the case of `C[C@]12CC[C@H]3[C@@H](CCC4=CC(=O)CC[C@@H]43)[C@@H]1CC[C@@H]2OC(=O)CCc1ccco1`, the Potency is reported as “inactive”. With `ClC1=C(Cl)[C@]2(Cl)[C@H]3[C@H]([C@@H]4C=C[C@H]3C4)[C@@]1(Cl)C2(Cl)Cl` the Potency was “inactive”. In the case of `CC#C[C@]1(O)CC[C@H]2[C@@H]3C[C@H](C)C4=CC(=O)CC[C@]4(C)[C@H]3CC[C@@]21C`, the Potency is reported as “inactive”. In the case of `O=[N+]([O-])c1cccc2cccc([N+](=O)[O-])c12`, the Potency is reported as “inactive”. For `CCCCC/C=C\C/C=C\C/C=C\C/C=C\CCCC(=O)NCC(=O)O`, the Potency was “inactive”. In the case of `N#CCCl`, the Potency is reported as “inactive”. For `CCN(CC)Cc1nccn1-c1ccc([N+](=O)[O-])cc1C(=O)c1ccccc1Cl`, the Potency was “inactive”. In the case of `CCNc1nc(NC(C)C(C)C)nc(SC)n1` (stereo not given), the Potency is reported as “inactive”. With `Clc1c(Cl)c(Cl)c(Cl)c(Cl)c1Cl` the viability change, negative = cytotoxic was 8.1% [at 8.39 µM] (inactive). With `c1ccc2nc(N3CCNCC3)ccc2c1` the Potency was “inactive”. In the case of `C[C@]12Cc3cn[nH]c3C[C@@H]1CC[C@@H]1[C@@H]2CC[C@@]2(C)[C@H]1CC[C@]2(C)O`, the Potency is reported as “inactive”. With `[F][Sn]([c]1ccccc1)([c]1ccccc1)[c]1ccccc1` the Potency was 0.611 µM (active). In the case of `NC(=O)C(Cl)Cl`, the Potency is reported as “inactive”. In the case of `COC(=O)C(C)N(C(=O)c1ccco1)c1c(C)cccc1C` (stereo not given), the Potency is reported as “inactive”. With `CCc1cccc(C)c1N(C(=O)CCl)[C@@H](C)COC` the Potency was “inactive”. With `C#CCO` the Potency was “inactive”.
